# From PubChem BioAssay AID1851 (National Center for Advancing Translational Sciences (NCATS), 2009)
# The campaign covered roughly 16,000 compounds. About 5,100 (32%) were called active. Inconclusive results (about 25%) are left out. Some of the results follow. A number with no mark means an inactive call. The call rests on the fitted dose curve; in most records, active means well fitted curve in the direction sought with a large enough effect; inconclusive means small, poorly fitted or top-dose-only effect, or effect the other way; inactive means no such curve, though single readings can be large or run the other way.
# Biological target: Cytochrome P450 3A4 (Homo sapiens) (UniProt P08684)
# Sequence (P08684 whole entry, looked up): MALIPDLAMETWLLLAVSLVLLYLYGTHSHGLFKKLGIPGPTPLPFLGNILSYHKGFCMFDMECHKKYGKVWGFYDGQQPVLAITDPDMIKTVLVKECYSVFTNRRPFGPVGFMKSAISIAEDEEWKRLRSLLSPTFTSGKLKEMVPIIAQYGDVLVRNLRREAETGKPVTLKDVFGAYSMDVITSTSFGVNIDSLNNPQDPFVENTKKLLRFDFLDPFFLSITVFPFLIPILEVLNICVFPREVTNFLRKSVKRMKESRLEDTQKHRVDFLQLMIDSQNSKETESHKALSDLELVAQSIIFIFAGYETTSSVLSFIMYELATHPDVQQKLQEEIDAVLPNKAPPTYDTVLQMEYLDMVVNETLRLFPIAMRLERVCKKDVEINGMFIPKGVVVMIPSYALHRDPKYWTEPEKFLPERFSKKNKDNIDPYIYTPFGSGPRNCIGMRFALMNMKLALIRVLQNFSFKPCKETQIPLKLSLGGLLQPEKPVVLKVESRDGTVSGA
# Assay: Cytochrome panel assay with activity outcomes
# Conditions: recombinant CYP, pro-luciferin dealkylation, luminescence, p450-cyp3a4; series mostly up to 57.1 µM; activity, negative = inhibition: at the top concentration
# On the % scale 0 is the no-effect control and ±100 the full control effect.
Compound,"activity, negative = inhibition",AC50
C[C@@H](C(=O)NCc1ccccn1)[C@H]1C[C@]1(C)[C@H](NC(=O)OCc1ccccc1)c1ccccc1,–,5.01 µM (active)
O=C(NCCN1CCOCC1)c1nn2c(c1Cl)NC(c1ccccc1)CC2C(F)(F)F (centres undefined),–,7.08 µM (active)
CC(=O)[C@@H](C)CCO[C@@]1(C)OCC[C@@H]1C,-5.36% [at 11.4 µM],–
CCC(C)NC(=O)c1ccccc1NC(=O)Nc1ccccc1 (centres undefined),-20%,–
Cc1ccc(SCCCn2cnc3ccccc3c2=O)cc1,–,11.2 µM (active)
Cc1noc(C)c1-c1cc(Nc2ccccc2)ncn1,-41.5%,–
C[N+]1(CCC(=O)c2ccco2)CC2CCC(CC2)C1 (centres undefined),1.47% [at 11.4 µM],–
OC[C@@H](O)CNc1ncnc2ccccc12,3.9% [at 11.4 µM],–
COc1cc(C(=O)NC(=S)Nc2ccc3oc(=O)ccc3c2)cc(OC)c1OC,–,4.47 µM (active)
O=C(O)CCC(=O)N1CCc2cc(S(=O)(=O)N3CCCCC3)ccc21,3.03%,–
Fc1ccc(Nc2ccnc(-c3ccoc3)n2)cc1,–,7.94 µM (active)
COC(=O)COc1cccc(NC(=O)c2ccc(C)cc2)c1,–,17.8 µM (active)
Cc1ccc(NS(=O)(=O)c2cc(C(=O)NCc3ccccn3)ccc2Cl)cc1,–,3.98 µM (active)
Cc1nc2c3cnn(-c4ccc(C)c(C)c4)c3ncn2n1,–,17.8 µM (active)
COc1ccc(NC(=O)N2CC3(CCN(C(=O)c4csnn4)CC3)C2)cc1,-19.1%,–
C=CCOc1cccc(/C=N/NC(=O)C(=O)NCc2ccco2)c1,-17.7%,–
CNS(=O)(=O)c1ccccc1C(=N)c1ccccc1,-6.85% [at 11.4 µM],–
C=C(CC1([C@@H](NP(=O)(c2ccccc2)c2ccccc2)[C@H]2C[C@@H]2CCCC)CC1)c1ccccc1,–,1.58 µM (active)
COC(=O)C1=C(NC(=O)c2cccs2)CCS1,–,15.8 µM (active)
COc1ccc(-n2c(=O)c(CCc3ccccc3)nc3cnc(N4CCOCC4)nc32)cc1,–,12.6 µM (active)
CC(=O)OC[C@@H]1O[C@@H](O/N=C2/C[C@@H](O)[C@@H](O)[C@@H]3[C@@H]4C(=O)N([C@@H](C)c5ccccc5)C(=O)[C@H]4CC[C@H]23)[C@H](OC(C)=O)[C@H](OC(C)=O)[C@@H]1OC(C)=O,-29.1% [at 11.4 µM],–
O=C(Cc1cccs1)N/N=C/C(Br)=C/c1ccccc1,-21.3%,–

Compound,"activity, negative = inhibition",AC50
CCOc1ccc(OCC)c(NC(=O)C2CCCN(S(=O)(=O)c3cccs3)C2)c1 (centres undefined),–,5.62 µM (active)
O=C(O)C1=CC(=C(c2ccc(O)c(C(=O)O)c2)c2ccc(O)c(C(=O)O)c2)C=CC1=O,-13.9%,–
Cc1cc([C@](C)(N)C(=O)O)ccc1P(=O)(O)O,0.891%,–
O=c1cnc2cncnc2n1Cc1ccccc1Cl,-25.7%,–
O=C(O)/C=C\C(=O)Nc1ccccn1,-10.9% [at 11.4 µM],–
O=C(c1cccc(F)c1)N1CCC2(CC1)CN(Cc1ccccc1)C2,-11.9%,–
CN(C)c1ncc2nc(-c3cccs3)c(=O)n(-c3ccccc3)c2n1,-3.28%,–
CCn1c(-c2ccoc2C)n[nH]c1=S,-8%,–
O=C(Oc1cccc(Br)c1)c1cccnc1,-29.3%,–
Cc1ccc(CNC(=O)CCNS(=O)(=O)c2ccc3c(c2)c(=O)n(C)c(=O)n3C)cc1,–,1.78 µM (active)
O=c1[nH][nH]c(C(F)(F)F)c1C=Nc1ccccc1,-5.01%,–
O=c1[nH]c(=O)n([C@@H]2C[C@H](O)[C@H](CO)O2)cc1C(F)(F)F,–,inactive
CC(C)(C)N1C(=O)[C@@H]2[C@H]3C(=CC[C@H]2C1=O)C(=O)[C@H]1O[C@H]1[C@H]3O,-4.13% [at 11.4 µM],–
COc1ccc(N(CC(=O)NN=C2CCCC2)S(=O)(=O)c2ccccc2)cc1,–,2.82 µM (active)
CC1(C)OC(=O)NC1=O,-5.49% [at 25.6 µM],–
Cc1cc(C)c2cc(CN(Cc3nnnn3Cc3ccc(F)cc3)C3CCCC3)c(=O)[nH]c2c1,–,10 µM (active)
Clc1ncccc1-c1nc2ccccc2n1Cc1ccccc1,6.58% [at 2.29 µM],–
Cc1ccc(-c2ccc(CCC(=O)O)n2CC2CCCO2)cc1 (centres undefined),18.1% [at 2.29 µM],–
CCC1(C)CC(CCNS(=O)(=O)c2ccc(C)cc2)(c2ccc(C)cc2)CCO1 (centres undefined),–,3.55 µM (active)
CCN(CC)c1ccc2c(c1)OC(N)=C(C#N)C2c1cccnc1 (centres undefined),–,0.891 µM (active)
c1ccc(-c2nc(-c3cccs3)[nH]c2-c2ccccc2)cc1,–,11.2 µM (active)
CCc1cc2c(=O)c(-c3cnn(-c4ccccc4)c3)coc2c(CN2CCOCC2)c1O,12.2% [at 11.4 µM],–
